Results published in PubChem BioAssay AID1851 (National Center for Advancing Translational Sciences (NCATS), 2009).
In all, about 16,000 compounds went through this assay and about 4,000 (25%) were called active. Not shown: some 26% with an inconclusive outcome. These entries were drawn from the full list. Unmarked numbers belong to inactive results. The call rests on the fitted dose curve; in most records, active means well fitted curve in the direction sought with a large enough effect; inconclusive means small, poorly fitted or top-dose-only effect, or effect the other way; inactive means no such curve, though single readings can be large or run the other way.
On the % scale 0 is the no-effect control and ±100 the full control effect.

What follows are molecules tested against Cytochrome P450 2C9 (Homo sapiens) (UniProt P11712) (assay: Cytochrome panel assay with activity outcomes). Conditions: recombinant CYP, pro-luciferin dealkylation, luminescence, p450-cyp2c9; series mostly up to 57.1 µM.
Cytochrome P450 2C9 (Homo sapiens), sequence (P11712 whole entry, looked up): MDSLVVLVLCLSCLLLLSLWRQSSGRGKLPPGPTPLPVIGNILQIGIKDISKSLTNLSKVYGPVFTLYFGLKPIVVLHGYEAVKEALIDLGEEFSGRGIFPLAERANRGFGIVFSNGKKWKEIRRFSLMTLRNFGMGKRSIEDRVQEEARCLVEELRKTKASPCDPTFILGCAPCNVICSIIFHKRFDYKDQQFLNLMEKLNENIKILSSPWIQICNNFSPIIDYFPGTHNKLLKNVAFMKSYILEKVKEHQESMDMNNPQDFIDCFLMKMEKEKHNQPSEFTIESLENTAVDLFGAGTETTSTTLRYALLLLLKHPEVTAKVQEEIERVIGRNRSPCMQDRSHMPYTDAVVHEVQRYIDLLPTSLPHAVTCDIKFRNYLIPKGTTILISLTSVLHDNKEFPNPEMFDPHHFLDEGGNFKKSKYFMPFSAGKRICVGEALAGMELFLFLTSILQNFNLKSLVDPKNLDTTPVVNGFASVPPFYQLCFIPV
With `COc1ccc(C(=O)NCC(=O)OCc2cccc(Br)c2)cc1` the AC50 was “inactive”. `O=C(NCCCN1CCN(c2ccccc2F)CC1)C1CCC(=O)N1C1CCCCC1` (stereo not drawn) was tested, and the AC50 was “inactive”. For `O=C1C2=C(NC(=S)NC2c2ccc(Cl)cc2)NC(c2ccc(Cl)cc2)N1c1ccc(Cl)cc1` (stereo not drawn), the AC50 was 11.2 µM (active). For `COC(=O)N1CCC2(CC1)CCN(c1ccccc1)CC2`, the AC50 was “inactive”. `O=C(Nc1ccccc1)N1CCCC2(CCN(S(=O)(=O)c3ccccc3)CC2)C1` was tested, and the AC50 was 10 µM (active). In the case of `CS(=O)(=O)N1CCC2(CCCN(c3ccccn3)C2)CC1`, the AC50 is reported as “inactive”. With `Cc1nc2cnc(Oc3cccc(Cl)c3)nc2n(C[C@H]2CCCO2)c1=O` the AC50 was “inactive”. In the case of `CN(c1ccccc1)c1ccc(/C=c2\s/c(=C(/C#N)C(=O)C(C)(C)C)n(Cc3ccco3)c2=O)cc1`, the AC50 is reported as 3.55 µM (active). With `N[C@@H](Cc1c[nH]c2ccccc12)C(=O)O` the AC50 was “inactive”. `CCOC(=O)N1CCN(C(=O)C(C)SCc2ccccc2)CC1` (stereo not drawn) was tested, and the AC50 was 3.55 µM (active). For `CC1(C)OC(=O)C(=CNc2cccc(O)c2)C(=O)O1`, the AC50 was “inactive”. `NCCCCCC(=O)O` was tested, and the AC50 was “inactive”. For `COc1ccc(C(=O)N2CCC[C@@]3(CCN(Cc4cc(C(F)(F)F)cc(C(F)(F)F)c4)C3)C2)cc1`, the AC50 was “inactive”. For `N[C@@H](C(=O)O)c1cc(O)ccc1Cl`, the AC50 was “inactive”. For `COc1cc2cc3c4cc(OC)c(OC)cc4cc[n+]3c(C)c2cc1OC`, the activity, negative = inhibition was 13.1% [at 25.6 µM]. In the case of `Cn1cnnc1SCC(=O)OCN1C(=O)c2ccccc2C1=O`, the AC50 is reported as “inactive”. `CCN(CC)C(=O)N1CCN(C)CC1` was tested, and the AC50 was “inactive”. With `CCNc1ncc2nc(-c3ccc(OC)cc3)c(=O)n(Cc3cccs3)c2n1` the AC50 was “inactive”. In the case of `O=C(/C=C/c1ccco1)NC(=S)Nc1ccc(N2CCOCC2)c(Cl)c1`, the AC50 is reported as 4.47 µM (active). In the case of `Cc1nn(-c2ccc(F)cc2)c(C)c1NS(=O)(=O)c1ccc2ccccc2c1`, the AC50 is reported as 12.6 µM (active). With `CCn1c(/C=C2/C(=O)N(C)c3ccccc32)nc2ccccc2c1=O` the AC50 was 10 µM (active). With `CN(C)S(=O)(=O)Nc1ccccn1` the activity, negative = inhibition was 0.0893% [at 11.4 µM]. In the case of `Cc1cc(C)nc(SCCc2cccc[n+]2C)n1`, the activity, negative = inhibition is reported as -3.45% [at 11.4 µM]. In the case of `Nc1nc(-c2cccnc2)cc(-c2cc(-c3cccnc3)nc(N)n2)n1`, the activity, negative = inhibition is reported as -11.2% [at 11.4 µM]. In the case of `CCOC(=O)C1CCCN(S(=O)(=O)c2ccccc2)C1` (stereo not drawn), the AC50 is reported as “inactive”. In the case of `CC(=O)Nc1c(S(=O)(=O)c2ccccc2)c2nc3ccccc3nc2n1Cc1ccccc1`, the AC50 is reported as 8.91 µM (active). Molecule `OC[C@@H](O)CNc1ncnc2ccccc12` has an activity, negative = inhibition of 23.8% [at 11.4 µM]. For `O=c1c(-c2cc(F)cc(F)c2)nc2cnc(N3CCNCC3)nc2n1Cc1cccs1`, the AC50 was 3.98 µM (active). In the case of `CSC1=N/C(=C\c2ccc(C)cc2)C(=O)S1`, the AC50 is reported as 22.4 µM (active). For `COc1cccc(-c2cncnc2NCc2cccnc2)c1`, the activity, negative = inhibition was -10.5% [at 2.29 µM]. `CCC(=O)N(Cc1ccco1)c1nc(-c2ccccc2)cs1` was tested, and the AC50 was 2.51 µM (active). `COc1ncc2nc(CCc3ccccc3)c(=O)n(C)c2n1` was tested, and the AC50 was “inactive”. In the case of `CS(=O)(=O)Nc1cccc(-c2cncnc2NCc2cccs2)c1`, the AC50 is reported as 0.126 µM (active). For `C/C(=N\Nc1nnc(C)c(=O)[nH]1)C(=O)O`, the AC50 was “inactive”. In the case of `CCOC(=O)NCN1C(=O)C2C3C=CC(C3)C2C1=O` (stereo not drawn), the AC50 is reported as “inactive”. `O=C(NCCN1CCOCC1)c1ccc2ccccc2c1` was tested, and the AC50 was “inactive”. With `C[C@@H]1[C@H]2CC[C@@H]3[C@@H]4CC=C5C[C@@H](N(C)C)CC[C@]5(C)[C@@H]4CC[C@@]32CN1C` the AC50 was “inactive”. With `Oc1cccc(-c2nc3c4c(ncn3n2)-c2ccccc2CC42CCCC2)c1` the AC50 was 7.08 µM (active). In the case of `Cc1ccc(-n2cnc(=O)c3cccnc32)cc1`, the AC50 is reported as “inactive”. `CC(=O)OC[C@H]1O[C@@H](O/N=C\[C@@H](C)[C@H](OCc2ccccc2)C(C)C)[C@H](OC(C)=O)[C@@H](OC(C)=O)[C@H]1OC(C)=O` gave an activity, negative = inhibition of 1.31% [at 11.4 µM]. `O=C(N[C@@H](c1ccccc1)[C@@H]1C[C@H]1C(=O)O)OCc1ccccc1` was tested, and the AC50 was “inactive”. `CNc1ncnc2ccc(-c3ccccc3CN(C)C)cc12` gave an activity, negative = inhibition of -7.28% [at 2.29 µM]. With `Clc1ccc2c(c1)C(N1CCNCC1)=Nc1ccccc1O2` the AC50 was “inactive”. `Cc1ccc2cc(C)c3nnc(SCC(=O)NCc4ccco4)n3c2c1` was tested, and the AC50 was 15.8 µM (active). In the case of `O=S(=O)(N/N=C\c1cn(-c2ccccc2)nc1-c1ccccc1)c1ccccc1`, the AC50 is reported as 4.47 µM (active). `CN1CCN(c2ncncc2-c2cccnc2)CC1` showed an activity, negative = inhibition of -10.3% [at 2.29 µM]. In the case of `CC(C)N(Cc1ccccc1)S(=O)(=O)c1n[nH]c(C(C)(C)C)n1`, the AC50 is reported as 3.98 µM (active). For `CN(Cc1ccco1)C(=O)C1CCC(=O)N1Cc1ccc(F)cc1` (stereo not drawn), the AC50 was “inactive”. With `O=C(Nc1ccccc1N1CCOCC1)c1cnccn1` the AC50 was 2 µM (active). For `CCn1c2ccccc2c2nnc(NCCCO)nc21`, the activity, negative = inhibition was 5.48% [at 11.4 µM]. For `COC(=O)CSc1ccc2nnc(-c3ccc(F)cc3)n2n1`, the AC50 was 10 µM (active). In the case of `Cc1ccc(C)c(-c2cc(C(=O)Nc3nccs3)c3ccccc3n2)c1`, the AC50 is reported as 2.82 µM (active). With `CCC(C)N1C(=O)S/C(=C/c2ccc(Sc3nc4ccccc4[nH]3)o2)C1=O` (stereo not drawn) the AC50 was 1.26 µM (active). With `CCn1ncc(/C=C/C(=O)NCc2cn(C)nc2C)c1C` the AC50 was “inactive”. In the case of `O=C(c1cnccn1)N1CCC2(CC1)CCN(C(c1ccccc1)c1ccccc1)CC2`, the AC50 is reported as “inactive”. `N#CC1=C(SCC(N)=O)NC2=C(C(=O)c3ccccc32)C1c1ccc(Cl)cc1` (stereo not drawn) was tested, and the AC50 was 6.31 µM (active). In the case of `COCCn1c(=O)cnc2cnc(Oc3ccc(OC)cc3)nc21`, the AC50 is reported as “inactive”. In the case of `CCNc1ncc2nc(-c3ccccc3)c(=O)n(Cc3cccc(OC)c3)c2n1`, the AC50 is reported as “inactive”. In the case of `COc1ccc(CONS(=O)(=O)c2ccc(NC(C)=O)cc2)cc1Cl`, the AC50 is reported as 12.6 µM (active). With `CC(=O)SCC[N+](C)(C)C` the AC50 was “inactive”. For `CN1CCc2c(c3c(n2C)CCN(C)[C@H]3c2ccccc2F)[C@@H]1c1ccccc1F`, the AC50 was “inactive”. For `CCCn1nc2cc(C(=O)NCCCCc3ccccc3)ccc2c1OCC`, the AC50 was 12.6 µM (active). Work on `CO[C@@H]1COC(=O)C/C=C\[C@H](C)COC(=O)[C@H](Cc2ccccc2)NC(=O)C/C=C\[C@H]1C` yielded an activity, negative = inhibition of -22.5% [at 11.4 µM]. For `CC(C)C(O)(C(C)C)C(C)C`, the activity, negative = inhibition was -0.763% [at 11.4 µM]. `O=C(/C=C/c1ccccc1)N/C(=C/c1ccccc1)C(=O)Nc1ccccc1O` was tested, and the AC50 was 4.47 µM (active). `O=C(O)[C@@H]1Cc2c([nH]c3ccccc23)[C@@H](CCCCO)N1` was tested, and the activity, negative = inhibition was -6.46% [at 11.4 µM]. `CC(=O)Nc1nnc(CCN2CCCCC2)s1` was tested, and the AC50 was “inactive”. `CCn1c(CNC(=O)COc2ccc(C(C)C)cc2)nnc1SCC(=O)Nc1cc(F)ccc1C` was tested, and the AC50 was “inactive”. Work on `CCN1C(=O)[C@H]2[C@@H]3[C@H](O)C=CC(=O)[C@H]3CC[C@H]2C1=O` yielded an activity, negative = inhibition of 17.9% [at 11.4 µM]. In the case of `OC[C@@H]1O[C@@H](n2cnc3c(NC4CCCCC4)ncnc32)[C@@H](O)[C@H]1O`, the AC50 is reported as “inactive”. With `CCOC(=O)c1sc(NC(=O)CSc2nc(C)cc(C)n2)c(C#N)c1C` the AC50 was 3.55 µM (active). `O=C(Nc1ccccc1C(=O)NCC1CCCO1)c1ccc(Cl)cc1Cl` (stereo not drawn) was tested, and the AC50 was 10 µM (active). In the case of `CCS(=O)(=O)N(C)[C@@H]1c2cc(C#N)ccc2OC(C)(C)[C@H]1O`, the AC50 is reported as “inactive”. For `N#CC(c1ccc(Cl)cc1)(c1ncc(C(F)(F)F)cc1Cl)N1CCOCC1` (stereo not drawn), the AC50 was 10 µM (active). In the case of `CC(C)CNC(=O)O`, the activity, negative = inhibition is reported as -4.26% [at 11.4 µM]. For `Oc1cc(O)c2c(c1)O[C@H](c1ccc(O)c(O)c1)[C@H](O)C2`, the AC50 was “inactive”. With `CCCCNC(=O)[C@@H]1Cc2ccccc2N1C(=O)[C@H](N)CC` the AC50 was “inactive”. With `CCCCOC(=O)NS(=O)(=O)c1sc(CC(C)C)cc1-c1ccc(Cn2c(CC)nc3c(C)cc(C)nc32)cc1` the AC50 was 12.6 µM (active). With `COc1cc(-c2nnc(SCC(=O)Nc3ccc4c(c3)OCCO4)o2)cc(OC)c1OC` the AC50 was 1.41 µM (active). In the case of `N[C@@H](CS(=O)O)C(=O)O`, the AC50 is reported as “inactive”. `O=C(Nc1ncc(Cc2ccccc2)s1)C1COc2ccccc2O1` (stereo not drawn) was tested, and the AC50 was 6.31 µM (active). `O=P(Cc1cc[n+]([O-])cc1)(c1ccccc1)c1ccccc1` was tested, and the AC50 was “inactive”. With `Cc1ccc(-n2ccnc2SCC(=O)N(CC(C)C)C2CCS(=O)(=O)C2)c(C)c1` (stereo not drawn) the AC50 was 14.1 µM (active). `COc1ccc2[nH]cc(CCNc3ncnc4ccc(-c5ccccc5CN(C)C)cc34)c2c1` gave an activity, negative = inhibition of -13.9% [at 2.29 µM]. With `COC(=O)C1=C(C)[C@@H](O)[C@@H](C)[C@H](c2c(OC)c(OC)c(C)c(OC)c2OC)O1` the activity, negative = inhibition was -3.08% [at 11.4 µM]. With `COc1ccc(NC2=NCC(=O)N2Cc2cccs2)cc1` the AC50 was 14.1 µM (active). For `COC(=O)c1sccc1NC(=O)CSc1cc(Cl)ccc1Cl`, the AC50 was 7.08 µM (active). In the case of `Cc1cccc(C)c1NC(=O)/C(C#N)=C/c1cccs1`, the AC50 is reported as 11.2 µM (active). For `COCCn1c(=O)c(-c2ccccc2)nc2cnc(N(C)C)nc21`, the AC50 was 20 µM (active). `CC(=O)N1CCC2(CCCN(Cc3ccccc3)C2)CC1` was tested, and the AC50 was “inactive”. `COc1ccc(CNc2cc(-c3ccoc3)ncn2)c(OC)c1` gave an activity, negative = inhibition of 3.4% [at 2.29 µM]. For `COc1cc2nncc(SCc3ccc(Cl)c(Cl)c3)c2cc1OC`, the activity, negative = inhibition was -3.4% [at 11.4 µM]. With `O=C1N=C(N2CCOCC2)S/C1=C\C=C/c1ccccc1` the AC50 was “inactive”.
